Compound activity: PubChem, several laboratories
FAK blocker: FAK kinase inhibitors, primary screen, biochemical; hit rate 0.84% among 97,000; biochemical FAK kinase activity assay; Focal adhesion kinase 1 (Homo sapiens), Q05397; AID 727, 2007; inhibition, %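 (tested at 7 µM)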; in the data active means inhibition above about 19%;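 further: 0% = DMSO and 100% = reference compound high control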
Phagocyt inh: inhibitors of macrophage phagocytosis, primary screen, imaging, J774A.1 cells, IgG beads; J774A.1 macrophage IgG-bead phagocytosis; inhibition, % at 5 µM; hit rate 0.07% among 110,000; AID 1029, 2008;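 active means inhibition above the mean of the plate negative controls plus 5 SD, cut at about 13% in these data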;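 further: phagocytic index as fraction of beads internalized from green versus red external bead signal; plate controls were DMSO negative control for no effect and cytochalasin-D positive control for full effect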
CD11b adhes inh: inhibitors of CD11b/CD18 adhesion to fibrinogen, primary screen, K562 cells, luminescence | Integrin beta-2 (Homo sapiens) + Integrin alpha-M (Homo sapiens), P05107+P11215 | ATPlite luminescence; Mn2+ added to activate the integrin | inhibition, % at 10 µM | hit rate 0.54% among 93,000 | AID 1497, 2009;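 active means primary inhibition of 50% or more at 10 µM, then 40% or more on retest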
Target sequence (P05107 whole entry, looked up, other chains not shown): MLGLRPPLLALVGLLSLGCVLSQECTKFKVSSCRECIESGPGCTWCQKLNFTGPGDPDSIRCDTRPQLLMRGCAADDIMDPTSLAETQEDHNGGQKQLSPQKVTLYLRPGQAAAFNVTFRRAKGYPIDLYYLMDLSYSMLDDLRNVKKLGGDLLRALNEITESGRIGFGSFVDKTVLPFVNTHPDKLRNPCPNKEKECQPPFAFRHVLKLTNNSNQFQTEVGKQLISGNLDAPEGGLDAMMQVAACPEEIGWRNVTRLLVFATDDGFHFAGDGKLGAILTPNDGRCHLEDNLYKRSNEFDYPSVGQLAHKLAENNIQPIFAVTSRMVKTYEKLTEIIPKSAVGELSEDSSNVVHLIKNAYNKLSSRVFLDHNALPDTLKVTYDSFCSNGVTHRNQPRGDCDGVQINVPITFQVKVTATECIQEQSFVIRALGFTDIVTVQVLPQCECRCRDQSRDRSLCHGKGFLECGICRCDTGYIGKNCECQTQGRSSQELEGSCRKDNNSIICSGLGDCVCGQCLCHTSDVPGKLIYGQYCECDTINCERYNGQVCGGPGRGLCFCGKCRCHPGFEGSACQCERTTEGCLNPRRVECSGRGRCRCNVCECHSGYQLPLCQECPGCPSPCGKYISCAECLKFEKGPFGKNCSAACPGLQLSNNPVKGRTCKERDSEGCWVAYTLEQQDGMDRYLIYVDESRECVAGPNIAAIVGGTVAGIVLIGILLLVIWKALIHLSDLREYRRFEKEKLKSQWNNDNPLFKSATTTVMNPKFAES
MRP resist rev: reversal of MRP1-mediated doxorubicin resistance, primary screen, H69AR cells, doxorubicin co-treatment; H69AR cells + 2 uM doxorubicin, CellTiter-Glo, 72 h; differential viability (reversal), % at 10 µM; hit rate 0.04% among 85,000;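 active means viability drop by adding the cancer drug above about 55%, with treated viability meeting a 40% cutoff, limit read from the data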;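 further: viability without doxorubicin minus viability with 2 µM doxorubicin for each compound; larger differential means the compound sensitizes cells more to doxorubicin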
MRP1 act: H69AR viability gain despite doxorubicin, primary screen, MRP-1 activator project, H69AR cells, CellTiter-Glo; viability rescue; viability increase, % at 10 µM; hit rate 0.61% among 140,000; AID 799, 2007;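 active means viability gain under doxorubicin at or above a set limit, the compound median plus 3 SD, cut at about 4.7% in these data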;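 further: MRP-1 overexpressing cells given doxorubicin 25 µM after compound pretreatment; 18-22 h compound pretreatment then 72 h with doxorubicin before readout; 0% = doxorubicin-only wells and 100% = vehicle-treated cells without doxorubicin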
Mac1 fbg enh: enhancers of CD11b/CD18 adhesion to fibrinogen, primary screen, K562 cells, luminescence | Integrin beta-2 (Homo sapiens) + Integrin alpha-M (Homo sapiens), P05107+P11215 | ATPlite luminescence | AID 1499, 2009 | activation, % at 10 µM | hit rate 0.07% among 93,000;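 active means 10 µM primary screen giving 50% or more activity, confirmed by 40% or more on retest at that dose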
An asterisk follows results filed as active; [ ] = remark or other dose. Compounds with a hit are over-represented: about 1.5% of the library has one in this group of screens.

Results for COc1ccc(N2CCN(CCCn3c(=S)[nH]c4ncccc4c3=O)CC2)cc1 ?
FAK blocker: 0; Phagocyt inh: 2; CD11b adhes inh: 62*; MRP resist rev: 33; MRP1 act: -2; Mac1 fbg enh: 3

Results for CCOC(=O)N1CCC(Nc2nc3ccccc3nc2NS(=O)(=O)c2ccc(Cl)cc2)CC1 ?
FAK blocker: 3; Phagocyt inh: -1; CD11b adhes inh: 92*; MRP1 act: -1; Mac1 fbg enh: 0

How did COc1ccc(/C(=C/c2ccc(OC(F)F)c(OC)c2)C(=O)O)cc1OC do in these assays?
Phagocyt inh: -14; CD11b adhes inh: -1; MRP1 act: 0; Mac1 fbg enh: 2

Results for CC[C@@H](NS(=O)(=O)c1ccc(C)cc1)C(=O)Oc1ccc2c3c(c(=O)oc2c1)CCC3 ?
Phagocyt inh: -8; MRP1 act: 0

What do the screens show for `O=C(COc1ccc(Cl)cc1Cl)Nc1ccccn1`?
FAK blocker: 0; Phagocyt inh: -3; CD11b adhes inh: 99*; MRP resist rev: -8; MRP1 act: -3; Mac1 fbg enh: -10

How did Cc1ccc(OC(=O)c2oc3ccc(F)cc3c2C)c(C)c1 do in these assays?
FAK blocker: 9; Phagocyt inh: -3; CD11b adhes inh: 1; MRP1 act: -4; Mac1 fbg enh: -1

What do the screens show for `O=C1CSC(=S)N1N=C1CCCCCC1`?
Phagocyt inh: -6; CD11b adhes inh: 44; MRP1 act: 5.9*; Mac1 fbg enh: -2

How did CC(=O)c1sc(NC(=O)C=C(C)C)nc1C do in these assays?
FAK blocker: -3; CD11b adhes inh: -10; MRP resist rev: 8; MRP1 act: -1; Mac1 fbg enh: 2

What do the screens show for `COC(=O)Nc1ccc(C)c2nsnc12`?
FAK blocker: 2; Phagocyt inh: -3; CD11b adhes inh: 1; MRP resist rev: 2; MRP1 act: -3; Mac1 fbg enh: -5

How did Nn1c(Cc2cccc3ccccc23)nnc1SCCOc1ccc(F)cc1 do in these assays?
Phagocyt inh: -3; MRP1 act: 0

Results for O=C(COc1ccc2c(c1)CCC2)N1CCc2ccccc21 ?
FAK blocker: 0; Phagocyt inh: 0; CD11b adhes inh: -5; MRP resist rev: 3; MRP1 act: 0; Mac1 fbg enh: -2

How did O=S1(=O)N=C(Nc2ccc(N3CCOCC3)cc2)c2ccccc21 do in these assays?
FAK blocker: -2; MRP resist rev: 3; MRP1 act: -2

What do the screens show for `c1ccc(-n2ncc3c(N4CCCCC4)ncnc32)cc1`?
FAK blocker: 11; Phagocyt inh: 0; CD11b adhes inh: 59*; MRP1 act: -2; Mac1 fbg enh: -6

What do the screens show for `N=C(N)SCc1ccc(Cl)cc1Cl`?
Phagocyt inh: -1; MRP1 act: 5.2*

What do the screens show for `COc1ccc(C2C(C(=O)OCC(=O)Nc3ccc(C)cc3)CCC(=O)N2c2ccc(OC)cc2)cc1` (centres undefined)?
FAK blocker: 0; Phagocyt inh: -1; CD11b adhes inh: -43; MRP resist rev: 3; MRP1 act: 0; Mac1 fbg enh: 0

How did N#CCCNC(=O)Cn1c(COc2ccc(Cl)cc2)nc2ccccc21 do in these assays?
CD11b adhes inh: 1; MRP1 act: 5.6*; Mac1 fbg enh: 0

How did O=C(CCCc1cccs1)Nc1nc(-c2ccc(F)cc2)cs1 do in these assays?
Phagocyt inh: -9; MRP1 act: -1

Results for O=C(CSc1ncn[nH]1)N1N=C2/C(=C/c3ccco3)CCCC2C1c1ccco1 (centres undefined) ?
FAK blocker: 2; Phagocyt inh: 1; CD11b adhes inh: -22; MRP resist rev: -6; MRP1 act: 8.4*; Mac1 fbg enh: 1

How did COc1nc(Nc2ccc([N+](=O)[O-])cc2)nc(NC(C)C)n1 do in these assays?
Phagocyt inh: -8; MRP1 act: -1

What do the screens show for `CCC(=O)NC(Nc1ncc(C)s1)(C(=O)OC)C(F)(F)F` (centres undefined)?
FAK blocker: -2; MRP resist rev: -6; MRP1 act: 2

How did COc1ccc(N2CCN(c3oc(COc4ccc(Cl)cc4)nc3C#N)CC2)cc1 do in these assays?
FAK blocker: 1; Phagocyt inh: -3; CD11b adhes inh: 1; MRP1 act: 5.8*; Mac1 fbg enh: 0

Results for COc1ccc(/C=N/NC(=O)CNc2n[nH]c(=O)[nH]c2=O)cc1OC ?
Phagocyt inh: 97*[artifact]; CD11b adhes inh: -15; MRP1 act: 0; Mac1 fbg enh: 5

How did CC(C)c1ccc(-c2cc(C(=O)N3N=C(C(F)F)CC3(O)C(F)F)c3ccccc3n2)cc1 (centres undefined) do in these assays?
FAK blocker: -4; Phagocyt inh: 0; CD11b adhes inh: 78*; MRP1 act: -6; Mac1 fbg enh: -4

What do the screens show for `Cc1cc(/C=N/NC(=O)C(=O)NCc2ccccn2)c(C)n1-c1ccccc1`?
MRP1 act: -2

What do the screens show for `CC12CCC(C(=O)N(CSC(=S)N/N=C\c3ccccc3)C1=O)C2(C)C` (centres undefined)?
FAK blocker: 1; MRP resist rev: -13; MRP1 act: 4.8*

How did CC(C)(C)C(=O)c1cn(CC(=O)NCc2ccc3c(c2)OCO3)c2ccccc12 do in these assays?
FAK blocker: 0; Phagocyt inh: -1; CD11b adhes inh: -10; MRP resist rev: 8; MRP1 act: -4; Mac1 fbg enh: -6

What do the screens show for `CCc1nnc(NC(=O)C2CCCN2S(=O)(=O)c2ccc(F)cc2)s1` (centres undefined)?
FAK blocker: -2; Phagocyt inh: -2; CD11b adhes inh: -6; MRP resist rev: -15; MRP1 act: 5.8*; Mac1 fbg enh: -2

Results for O=C(CCCSc1nc2sc3c(c2c(=O)[nH]1)CCC3)NCCO ?
FAK blocker: 1; Phagocyt inh: 0; CD11b adhes inh: -7; MRP resist rev: -2; MRP1 act: 1; Mac1 fbg enh: -1

Results for COc1ccc(C(C)=O)cc1CSc1nnc(Nc2ccccc2C)s1 ?
Phagocyt inh: -2; MRP1 act: 6.0*

How did CCC1CCCCN1C(=O)Cn1c(=O)n(CCC(=O)NCc2ccco2)c(=O)c2sccc21 (centres undefined) do in these assays?
FAK blocker: 4; Phagocyt inh: 0; CD11b adhes inh: -10; MRP resist rev: 5; MRP1 act: -3; Mac1 fbg enh: 0

What do the screens show for `COc1ccc(NC(=S)NC(NC(=O)c2ccc(Cl)cc2Cl)C(Cl)(Cl)Cl)c([N+](=O)[O-])c1` (centres undefined)?
FAK blocker: 8; Phagocyt inh: -2; CD11b adhes inh: 83*; MRP resist rev: 3; MRP1 act: 1; Mac1 fbg enh: -3

What do the screens show for `Cc1cc(C)nc(NN2C(=O)/C(=C/c3ccccc3)SC2=S)n1`?
FAK blocker: -7; MRP1 act: 9.7*

Results for CNC[C@H](O)c1cccc(O)c1 ?
MRP resist rev: -2; MRP1 act: -1
